Results filed as inconclusive are left out. Some compounds were tested as several samples or in several runs, with calls that do not always agree. The source made the active and inactive calls. How the source made its calls: active means hit-call score of the fitted dose curve at least 0.9, where 1 is the maximum; inconclusive means response in the unintended direction; inactive means score below 0.9.
Assays:
[1] = TOX21_p53_BLA_p2_viability: Viability Assessment in the Tox21 HCT-116 p53 Agonism Beta-lactamase Assay, Phase 2 (AID 2283591);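 further: compound exposure lasted 16 h at 37 °C; actives lower the ATP signal meaning cytotoxicity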
Method in brief: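 HCT-116 p53-bla cells (4000/well) rested 5 h at 37C, then received compounds in DMSO (217-fold dilution) for 16 h at 37C, 5% CO2. After the CCF4 read, CellTiter-Glo was added; ATP luminescence was read after 30 min at room temperature.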

[2] = TOX21_p53_BLA_p3_viability: Viability Assessment in the Tox21 HCT-116 p53 Agonism Beta-lactamase Assay, Phase 3 (AID 2283593);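 further: cells exposed to compound for 16 h before reading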
Method in brief: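 HCT-116 cells (4000/well) rested 5 h at 37C, then got DMSO compounds by pin tool (217-fold dilution) for 16 h at 37C, 5% CO2. After the bla read, CellTiter-Glo was added and luminescence read at 30 min, room temperature.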

[3] = target: Cellular tumor antigen p53 (Homo sapiens) (UniProt P04637); test: TOX21_p53_BLA_p3_ratio: Tox21 HCT-116 p53 Agonism Beta-lactamase Assay, Ratio, Phase 3 (AID 2283596)
Method in brief: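 Cells were seeded at 4000/well, rested 5 h at 37C, then dosed with DMSO compound solutions (217-fold dilution) for 16 h. CCF4-AM substrate was loaded for 2 h at room temperature, and the 460/530 nm emission ratio was fitted for gain of signal versus DMSO.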

[4] = TOX21_p53_BLA_p4_viability: Viability Assessment in the Tox21 HCT-116 p53 Agonism Beta-lactamase Assay, Phase 4 (AID 2283597);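 further: hits lower the luminescence signal meaning cytotoxicity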
Method in brief: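 In this multiplexed secondary endpoint, HCT116 cells (4000 per well, compound at 5 h, 16 h treatment) received CellTiter-Glo after the beta-lactamase read. Luminescence after 30 min RT reflects ATP, and falling signal marks cytotoxicity.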

[5] = target: Cellular tumor antigen p53 (Homo sapiens) (UniProt P04637); test: TOX21_p53_BLA_p5_ratio: Tox21 HCT-116 p53 Agonism Beta-lactamase Assay, Ratio, Phase 5 (AID 2283599)
Method in brief: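 HCT-116 cells carrying a p53-inducible beta-lactamase reporter were seeded at 4000 cells/well and dosed after 5 h with compound in DMSO (217-fold dilution). After 16 h at 37C, CCF4-AM substrate was added for 2 h, and the 460/530 nm emission ratio was scored as gain-of-signal versus DMSO.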

[6] = TOX21_p53_BLA_p5_viability: Viability Assessment in the Tox21 HCT-116 p53 Agonism Beta-lactamase Assay, Phase 5 (AID 2283600)
Method in brief: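 Here cell health was gauged by ATP levels in wells holding 4000 cells, each treated 16 h with DMSO-delivered compounds at 217-fold dilution; reduced luminescence marked toxicity.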

[7] = target: Cellular tumor antigen p53 (Homo sapiens) (UniProt P04637); test: TOX21_p53_BLA_p2_ratio: Tox21 HCT-116 p53 Agonism Beta-lactamase Assay, Ratio, Phase 2 (AID 2283592)
Method in brief: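 DMSO-normalized, positive-direction endpoint derived from the 460 nm/530 nm FRET ratio in HCT116 p53 beta-lactamase reporter cells exposed 16 h at 37C and loaded with CCF4-AM for 2 h.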

[8] = target: Cellular tumor antigen p53 (Homo sapiens) (UniProt P04637); test: TOX21_p53_BLA_p4_ratio: Tox21 HCT-116 p53 Agonism Beta-lactamase Assay, Ratio, Phase 4 (AID 2283601)
Method in brief: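 HCT116 cells carrying an inducible beta-lactamase reporter were plated at 4000 cells/well, rested 5 h, then exposed to compounds in DMSO (217-fold dilution) for 16 h at 37C. CCF4-AM substrate was loaded 2 h at room temperature; 460/530 nm emission ratio scored gain-of-signal versus DMSO.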

Measured: AC50

Sequence of Cellular tumor antigen p53 (Homo sapiens) (P04637 whole entry, looked up): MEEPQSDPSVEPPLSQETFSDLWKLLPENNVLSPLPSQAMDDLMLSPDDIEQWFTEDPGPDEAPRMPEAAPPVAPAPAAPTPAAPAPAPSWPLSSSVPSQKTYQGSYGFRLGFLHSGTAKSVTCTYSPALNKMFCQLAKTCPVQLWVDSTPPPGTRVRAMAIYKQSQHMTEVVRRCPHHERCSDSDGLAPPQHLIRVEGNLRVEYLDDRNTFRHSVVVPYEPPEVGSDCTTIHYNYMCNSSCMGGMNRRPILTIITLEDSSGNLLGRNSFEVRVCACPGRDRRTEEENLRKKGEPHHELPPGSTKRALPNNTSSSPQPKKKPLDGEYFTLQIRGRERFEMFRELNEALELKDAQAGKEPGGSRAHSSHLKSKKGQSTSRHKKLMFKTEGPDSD

CCNC(=O)/C=C/c1cccc(Br)c1
inactive: [1] | [2] | [3] | [4] | [5] | [6]

CNc1cc(OC)c(C(=O)N[C@H]2CCN(Cc3ccccc3)[C@H]2C)cc1Cl
inactive: [1] | [2] | [3] | [4] | [5] | [6]

N=C(N)N
inactive: [1] | [7] | [6] | [8]

CC(C)(C)CC(C)(C)c1cc(Cc2cc(C(C)(C)CC(C)(C)C)cc(-n3nc4ccccc4n3)c2O)c(O)c(-n2nc3ccccc3n2)c1
inactive: [1] | [2] | [3] | [4] | [5] | [6]

CC(C)C(=O)OC(=O)C(C)C
inactive: [1] | [2] | [3] | [4] | [5]

OCCN1CCN(CCCN2c3ccccc3C=Cc3ccccc32)CC1
inactive: [1] | [2] | [3] | [4] | [5] | [6] | [8]
active: [4] 28.1 µM

C[C@@H]1CC[C@H]2C(C)(C)[C@H]3C[C@@]12CC[C@@]3(C)O
inactive: [1] | [7] | [6] | [8]

CC(=O)c1ccc2c(c1)N(CCCN1CCC(CCO)CC1)c1ccccc1S2
inactive: [1] | [2] | [3] | [4] | [5] | [6] | [8]

CCCCCCCN(CC)CCCC(O)c1ccc(NS(C)(=O)=O)cc1 (centres undefined)
inactive: [1] | [2] | [3]

CN(C)CCc1c[nH]c2ccc(Cn3cncn3)cc12
inactive: [1] | [7] | [8]

CCc1ccc(C)cc1
inactive: [1] | [7] | [6]

Cc1cccc(C)c1NC(=O)c1cc(S(N)(=O)=O)c(Cl)cc1O
inactive: [1] | [2]

COc1cc([C@H]2Oc3cc([C@H]4Oc5cc(O)cc(O)c5C(=O)[C@@H]4O)ccc3O[C@@H]2CO)ccc1O
active: [7] 86.2 µM | [8] 87.1 µM
inactive: [1]

CCCC(=O)OC[C@@H](OC(=O)CCC)[C@@H](OC(=O)CCC)[C@H](Cn1c2nc(=O)[nH]c(=O)c-2nc2cc(C)c(C)cc21)OC(=O)CCC
inactive: [1] | [2] | [3] | [4]

CC(=O)O[C@H]1C[C@@H]2CC[C@@H]3[C@H](CC[C@@]4(C)[C@H]3C[C@H]([N+]3(C)CCCCC3)[C@@H]4OC(C)=O)[C@@]2(C)C[C@@H]1[N+]1(C)CCCCC1
inactive: [1] | [2] | [3] | [4] | [5] | [6] | [8]

CNC(=O)C[C@@H](N)C(=O)N[C@@H](C(=O)N[C@@H]1C(=O)N2[C@@H]1SC(C)(C)[C@@H]2C(=O)O)c1ccc(O)cc1
inactive: [1] | [7] | [6] | [8]

CCCCCCCCCCCCC(=O)O
inactive: [1] | [2] | [3] | [4] | [5] | [6]

CCN(CC)CCNC(=O)c1cc(Br)c(N)cc1OC
inactive: [1] | [7] | [6] | [8]

Cn1cc(S(C)=O)c(=O)c2ccc(F)cc21 (centres undefined)
inactive: [1] | [7] | [8]

O=C(O)c1cc(=O)c2ccccc2o1
inactive: [1] | [7] | [6] | [8]

CCCCOC(=O)CO
inactive: [1] | [7] | [6] | [8]

CN1CCN(CC(=O)N2c3ccccc3C(=O)Nc3cccnc32)CC1
inactive: [1] | [2] | [3] | [4]

OC[C@@H](O)[C@@H](O)CO
inactive: [1] | [2] | [3] | [4] | [5] | [6] | [8]

OCCN1C[C@H](O)[C@@H](O)[C@H](O)[C@H]1CO
inactive: [1] | [2] | [3] | [4] | [5] | [6]

CC(=O)OC[C@H]1O[C@@H](O[C@H]2[C@H](O)[C@@H](OC(=O)c3ccccc3C(=O)O)[C@H](O)O[C@@H]2COC(C)=O)[C@H](O)[C@@H](OC(=O)c2ccccc2C(=O)O)[C@@H]1O
inactive: [1] | [2] | [3] | [4]

NC/C=C/C(=O)O
inactive: [1] | [7] | [6] | [8]

C[N+](C)(C)CCCCCCCCCC[N+](C)(C)C
inactive: [1] | [7] | [6] | [8]

O=C(O)c1ccc(NC2OC[C@@H](O)[C@H](O)[C@H]2O)cc1 (some centres undefined)
inactive: [1] | [7] | [8]

C[C@H](CCC(=O)O)[C@H]1CC[C@H]2[C@@H]3[C@H](O)C[C@@H]4C[C@H](O)CC[C@]4(C)[C@H]3C[C@H](O)[C@]12C
inactive: [1] | [2] | [3] | [4] | [5] | [6] | [8]

CCCCCCC
inactive: [1] | [2] | [3] | [4] | [5] | [8]

CCN(O)CC
inactive: [1] | [2] | [3] | [4] | [5] | [6] | [8]

CN1CCN(C2Cc3ccccc3Sc3ccc(Cl)cc32)CC1 (centres undefined)
active: [1] 34.4 µM | [2] 34.5 µM | [4] 34.3 µM
inactive: [3] | [6] | [8]
